Assay outcomes (PubChem)
Rows were chosen to be rich in hits. Some 4.6% of all compounds tested hit in one or more screens of this group.
proKLK7 act = activators of human kallikrein-7 zymogen. purified proKLK7, EDANS-DABCYL substrate fluorescence; 100% is mature enzyme control, 0% vehicle. activation, % at 7 µM. hit rate 0.9% among 370,000. P49862;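 active = activation above the mean of all tested compounds plus 3 SD, computed per campaign excluding outliers beyond control limits, cut at about 13% in these data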
ADAM17 inh = ADAM17 inhibition, QFRET primary screen | inhibition, % at 6.95 µM | recombinant ADAM17, EDANS/DABCYL FRET peptide cleavage | P78536 | hit rate 0.83% among 370,000;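 active = inhibition above the mean of compounds lying between control limits plus 3 SD, set per campaign, cut at about 8.5% in these data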
Target sequence (P78536 215-824 limits assumed): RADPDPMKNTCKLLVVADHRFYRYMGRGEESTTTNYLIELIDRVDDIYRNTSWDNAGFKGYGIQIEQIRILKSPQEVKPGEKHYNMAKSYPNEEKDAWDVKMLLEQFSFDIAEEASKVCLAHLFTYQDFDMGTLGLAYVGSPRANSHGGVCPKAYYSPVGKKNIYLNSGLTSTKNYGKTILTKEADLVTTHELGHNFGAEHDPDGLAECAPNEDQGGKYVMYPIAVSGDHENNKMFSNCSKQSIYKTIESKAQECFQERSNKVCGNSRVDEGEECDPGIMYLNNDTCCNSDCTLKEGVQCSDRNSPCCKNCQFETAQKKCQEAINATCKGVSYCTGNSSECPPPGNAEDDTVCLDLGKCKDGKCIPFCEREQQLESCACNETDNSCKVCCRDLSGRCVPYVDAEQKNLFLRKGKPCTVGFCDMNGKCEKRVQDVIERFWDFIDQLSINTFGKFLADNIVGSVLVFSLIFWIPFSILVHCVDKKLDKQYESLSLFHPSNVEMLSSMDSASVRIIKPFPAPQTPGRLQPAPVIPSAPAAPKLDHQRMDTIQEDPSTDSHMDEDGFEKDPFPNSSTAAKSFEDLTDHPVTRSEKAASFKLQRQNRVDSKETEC
FAS-TE inh = FAS thioesterase (human) inhibition | inhibition, % at 15 µM | hit rate 0.67% among 360,000 | recombinant FAS-TE, OMFH fluorogenic substrate, fluorescence endpoint | P49327;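 active = compounds whose normalised, plate-corrected inhibition of enzyme fluorescence in the single-dose primary screen is 50% or more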
ADAM10 inh = inhibitors of human ADAM10; O14672; recombinant ADAM10, EDANS/DABCYL FRET peptide cleavage, 3 h; inhibition, % at 7 µM; hit rate 0.62% among 370,000;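 active = inhibition above a per-campaign cutoff equal to the mean of compounds falling between control-based bounds plus 3 SD, cut at about 20% in these data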
GRIN3A LBD mod = modulates the human NR3A ligand-binding domain; NR3A LBD differential scanning fluorimetry, Tm shift; 0% = protein alone, 100% = glycine-bound protein; Tm shift relative to glycine control, % at 25 µM; hit rate 2.5% among 340,000;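 active = melting temperature shift of at least 10% of the positive control shift, at one fixed dose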
Hits are given with their value.

C[C@@]12C(=O)Nc3ccc(F)cc3C(=O)N1[C@H]1c3ccccc3OC[C@@H]1[C@@H]2c1ccccc1 was read as FAS-TE inh inactive and GRIN3A LBD mod inactive.
Cc1[nH]nc2c1C(c1ccc(-c3ccc(Cl)cc3)o1)C(C#N)=C(N)O2 (stereo unspecified) was read as proKLK7 act inactive, ADAM17 inh inactive, FAS-TE inh inactive, ADAM10 inh inactive and GRIN3A LBD mod 14.
`C=CCNC(=O)c1ccc(-c2nc(-c3ccc(Cl)c(Cl)c3)cs2)cc1` gave proKLK7 act inactive, ADAM17 inh inactive, FAS-TE inh inactive, ADAM10 inh inactive and GRIN3A LBD mod 31.
For Nc1cc2c(cc1Br)-c1ccccc1C2=NO the results were proKLK7 act inactive, ADAM17 inh inactive, FAS-TE inh inactive, ADAM10 inh inactive and GRIN3A LBD mod 31.
For CCOC(=O)c1c[nH]c(=S)n(-c2ccccc2)c1=O the results were proKLK7 act inactive, ADAM17 inh inactive, FAS-TE inh inactive, ADAM10 inh inactive and GRIN3A LBD mod 13.
For Oc1cccc(-c2nc3ccc4ccccc4c3c3c2CCC3)c1 the results were proKLK7 act inactive, ADAM17 inh inactive, FAS-TE inh inactive, ADAM10 inh inactive and GRIN3A LBD mod 12.
CCc1cc2cc(C)c(C)cc2nc1SCC(=O)NNC(=O)c1ccco1 was read as proKLK7 act inactive, ADAM17 inh inactive, FAS-TE inh inactive, ADAM10 inh inactive and GRIN3A LBD mod 13.
For Cc1ccc(NC(=O)CCNS(=O)(=O)c2cccc3nonc23)cc1Cl the results were proKLK7 act inactive, ADAM17 inh inactive, FAS-TE inh inactive, ADAM10 inh inactive and GRIN3A LBD mod inactive.
`C=CCN1[C@H](Cc2ccccc2)COc2cccc(N3CCCC3)c2S1(=O)=O` gave proKLK7 act inactive, ADAM17 inh inactive and ADAM10 inh inactive.
Screening COc1ccc(C=Nn2c(-c3ccccc3F)n[nH]c2=S)cc1OCc1ccccc1 returned proKLK7 act inactive, ADAM17 inh inactive and ADAM10 inh inactive.
`COc1ccc2nc(SCC(=O)C(C)(C)C)[nH]c2c1` gave proKLK7 act inactive, ADAM17 inh inactive, FAS-TE inh inactive, ADAM10 inh inactive and GRIN3A LBD mod 123.
`CCC(C)CNC(=O)c1oc(=O)c2ccccc2c1-c1ccc(C)cc1` (stereo unspecified) gave proKLK7 act inactive, ADAM17 inh inactive and ADAM10 inh inactive.
`O=C(OCc1cn(Cc2ccc(C(F)(F)F)cc2)nn1)N1CCOCC1` gave proKLK7 act inactive, ADAM17 inh inactive and ADAM10 inh inactive.
`CCOc1ccc(NC(=O)c2ccc(OC)cc2)cc1` gave proKLK7 act inactive, ADAM17 inh inactive, FAS-TE inh inactive, ADAM10 inh inactive and GRIN3A LBD mod inactive.
`COc1cc2c(cc1NC(=O)CCC(=O)O)oc1ccccc12` gave proKLK7 act inactive, ADAM17 inh inactive, FAS-TE inh inactive, ADAM10 inh inactive and GRIN3A LBD mod inactive.
CC(=O)N1C[C@@H](CN2C(=O)CCC2=O)[C@@H]2C[C@H]1c1ccccc1N2C was read as proKLK7 act inactive, ADAM17 inh inactive and ADAM10 inh inactive.
COc1cccc(Oc2cn[nH]c2-c2ccc(O)cc2O)c1 was read as proKLK7 act inactive, ADAM17 inh inactive, FAS-TE inh inactive, ADAM10 inh inactive and GRIN3A LBD mod 28.
`O=C(CSc1nnc(-c2c[nH]c3ccccc23)o1)N1CCCCC1` gave proKLK7 act inactive, ADAM17 inh inactive, FAS-TE inh inactive, ADAM10 inh inactive and GRIN3A LBD mod inactive.
Nc1ncnc2c1ncn2[C@@H]1O[C@H](C(=O)N[C@@H](CCc2ccccc2)C(=O)O)[C@@H](O)[C@H]1O was read as proKLK7 act inactive, ADAM17 inh inactive and ADAM10 inh inactive.
O=S(=O)(N[C@H]1CCCC[C@@H]1N1CCOCC1)c1ccc(Cl)cc1 was read as ADAM17 inh inactive and ADAM10 inh inactive.
Screening O=C(Nc1ccc(NC(=O)c2cccs2)cc1)c1ccccc1 returned proKLK7 act inactive, ADAM17 inh inactive, FAS-TE inh inactive, ADAM10 inh inactive and GRIN3A LBD mod 15.9.
Cc1nnn(-c2nonc2N)c1C(=O)N/N=C/c1ccccc1O was read as proKLK7 act inactive, ADAM17 inh inactive, FAS-TE inh inactive, ADAM10 inh inactive and GRIN3A LBD mod 30.
For O=C(OCc1cn(Cc2c(F)cccc2F)nn1)N1CCOCC1 the results were proKLK7 act inactive, ADAM17 inh inactive and ADAM10 inh inactive.
For CC(C)c1cccc(C(C)C)c1OC(=O)[C@H]1OC(C(C)(C)C)=C[C@@H]1c1ccccc1 the results were proKLK7 act inactive, ADAM17 inh inactive, FAS-TE inh inactive, ADAM10 inh inactive and GRIN3A LBD mod 16.
Screening CCOC(=O)C1=NOC(C(=O)NC2CCCC2)(C(=O)c2ccc(OC)cc2)C1 (stereo unspecified) returned proKLK7 act inactive, ADAM17 inh inactive and ADAM10 inh inactive.
`CCOC(=O)Oc1ccc2c(=O)c(Oc3cc(C)cc(C)c3)coc2c1` gave proKLK7 act 36, ADAM17 inh inactive, FAS-TE inh inactive, ADAM10 inh inactive and GRIN3A LBD mod inactive.
COc1ccc(N=c2oc3cc(O)ccc3cc2C(=O)Nc2ccccn2)cc1OC was read as proKLK7 act inactive, ADAM17 inh inactive, FAS-TE inh inactive, ADAM10 inh inactive and GRIN3A LBD mod 15.
O=C(/C=C/Nc1ccc([N+](=O)[O-])cc1Br)c1cccc2ccccc12 was read as proKLK7 act inactive, ADAM17 inh inactive, FAS-TE inh inactive, ADAM10 inh inactive and GRIN3A LBD mod 13.
For Cc1cccc(C(=O)OCC(=O)NC2CCCCCCC2)c1 the results were proKLK7 act inactive, ADAM17 inh inactive, FAS-TE inh inactive, ADAM10 inh inactive and GRIN3A LBD mod inactive.
CCOc1ccc(S(=O)(=O)N2CCOCC2)cc1NC(=O)CSCC(=O)Nc1ccc(OC)cc1 was read as proKLK7 act inactive, ADAM17 inh inactive, FAS-TE inh inactive, ADAM10 inh inactive and GRIN3A LBD mod inactive.
`O=S(=O)(c1ccc(NC(=S)Nc2ccc(OC(F)F)cc2)cc1)N1CCOCC1` gave proKLK7 act inactive, ADAM17 inh inactive, FAS-TE inh inactive, ADAM10 inh inactive and GRIN3A LBD mod 26.
O=C(NCc1ccccc1)[C@H]1CCCN1C(=O)[C@H]1CCCN1C(=O)c1ccc(OC(F)(F)F)cc1 was read as proKLK7 act inactive, ADAM17 inh inactive and ADAM10 inh inactive.
`CC(C)(C)c1ccc(C(=O)Nc2cc(Cl)c(F)cc2C(=O)O)cc1` gave ADAM17 inh inactive and ADAM10 inh inactive.
For CCCc1[nH]nc2c1C(c1ccncc1)C(C#N)=C(N)O2 (stereo unspecified) the results were proKLK7 act inactive, ADAM17 inh inactive, FAS-TE inh inactive, ADAM10 inh inactive and GRIN3A LBD mod 14.
CCOc1ccc(NC(=S)NNC(=S)Nc2cccc(C(F)(F)F)c2)cc1 was read as proKLK7 act inactive, ADAM17 inh inactive, FAS-TE inh inactive, ADAM10 inh inactive and GRIN3A LBD mod 20.
Screening O=C(OC1CC2CCC(C1)[N+]21CCCC1)C(O)(c1ccccc1)c1ccccc1 (stereo unspecified) returned proKLK7 act inactive, ADAM17 inh inactive and ADAM10 inh inactive.
